Data reported in PubChem BioAssay (NCI).
The panel holds about 83,000 compounds, 20% with a hit somewhere; the sample as a whole holds those more often.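 Interpretation: 100, growth as untreated; towards 0, rising growth inhibition; 0, no net growth; 0 to -100, cell death. Compounds scoring below 10 were considered active.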 Activity calls are given as the source filed them.

What follows are molecules tested on HL-60(TB) leukemia (assay: NCI-60 one-dose screen, 48 h (100 = growth as untreated, 0 = no growth, -100 = all killed)). Conditions: 10 µM unless noted.

Question: With `CC(C)=NNC(N)=S` as the molecule, how does the growth read?
Answer: 84.7% (inactive)

Question: For `Nc1cccc2c1C(=O)c1cccc(NC(=O)c3ccccc3)c1C2=O`, which growth is on record?
Answer: 1.36% (active)

Question: For `C#CCn1cnc2cnc(Nc3cccc(NC(=O)C=C)c3)nc21`, which growth is on record?
Answer: 8.32% [6.25 µM] (active)

Question: `CCOC(=O)/C(=C/c1ccc(OC)cc1)N(CC)CC` was tested. Which growth did it give?
Answer: 98% (inactive)

Question: How did the growth turn out when `C=C1C(=O)O[C@H]2[C@H]1CC/C(Cn1cc(-c3ccsc3)nn1)=C\CC[C@@]1(C)O[C@@H]21` was run?
Answer: -23.5% (active)

Question: `COCCNc1ccc2c3c(cccc13)C(=O)N(CCN(C)C)C2=O` was tested. Which growth did it give?
Answer: -17% (active)

Question: `CCCCCCCCCCCCCCCC[N+]1(CC)CCCC1` was tested. Which growth did it give?
Answer: -69.9% (active)

Question: How did the growth turn out when `Fc1cc(F)cc(C(c2c[nH]c3ccccc23)c2c[nH]c3ccccc23)c1` was run?
Answer: 147% (inactive)

Question: `Cc1ccc(NC(=O)Cn2nncc2CN2C(=O)CSC2=O)cc1C` was tested. Which growth did it give?
Answer: 95% (inactive)

Question: With `CC1(C)N=C(N)N=C(N)N1c1ccc(F)c(C(F)(F)F)c1` as the molecule, how does the growth read?
Answer: 13.4% (inactive)

Question: `CCC(=O)c1ccc(O)c(OC)c1` was tested. Which growth did it give?
Answer: 102% (inactive)

Question: How did the growth turn out when `OCCOSCCO` was run?
Answer: 99.1% (inactive)

Question: Which growth does the source give for `COc1cccc(-c2nn(-c3ccccc3)cc2-c2ccnc(NCCNS(=O)(=O)c3ccc(C(F)(F)F)cc3)c2)c1` here?
Answer: -20.9% (active)

Question: With `COc1ccc2oc(=O)cc(CN3C(=O)S/C(=C\c4ccc(Cl)cc4)C3=O)c2c1` as the molecule, how does the growth read?
Answer: 89.5% (inactive)

Question: With `ClC1=C(Cl)C(Cl)=C(Cl)C1=Cc1ccc(Cl)cc1` as the molecule, how does the growth read?
Answer: -4.27% (active)

Question: Which growth does the source give for `CC(C)(C)c1ccc(NS(=O)(=O)c2ccc3nc(NC(=O)c4cnccn4)[nH]c3c2)cc1` here?
Answer: -21.9% (active)

Question: `COc1ccc(OC)c(Nc2nnc(-c3cc(OC)c(OC)c(OC)c3)o2)c1` was tested. Which growth did it give?
Answer: 95.5% (inactive)

Question: For `CCN(CC)CCCC(C)N/C(c1cccc(OC)c1)=c1\c(=O)[nH]n(-c2c3ccccc3nc3ccccc23)c(=O)\c1=C(/NC(C)CCCN(CC)CC)c1cccc(OC)c1` (stereo unspecified), which growth is on record?
Answer: -43.5% (active)

Question: With `COc1cccc(-c2nn(-c3ccccc3)cc2-c2ccnc(NCCCN)c2)c1` as the molecule, how does the growth read?
Answer: 39.6% (inactive)

Question: `COc1ccc(COc2cc3oc(=O)c4cc(C(C)O)ccc4c3cc2OC)cc1` (stereo unspecified) was tested. Which growth did it give?
Answer: 73.1% (inactive)

Question: For `CNc1nc(NC2CCCC2)nc(Sc2ccc(OC)cc2)n1`, which growth is on record?
Answer: 2% [100 µM] (active)

Question: With `O=[N+]([O-])c1cccc(N=Cc2ccccc2)c1` as the molecule, how does the growth read?
Answer: 106% (inactive)

Question: `S=C(N/N=C/c1ccccn1)Nc1ccccn1` was tested. Which growth did it give?
Answer: -13.7% (active)

Question: With `Nc1ccc(C(=O)CSc2nc3ccccc3[nH]2)cc1` as the molecule, how does the growth read?
Answer: 95.3% (inactive)

Question: Which growth does the source give for `O=C(O)C#Cc1ccc(Cl)cc1` here?
Answer: 94.1% (inactive)

Question: For `COc1ccc(-c2cc(-c3ccc(Cl)cc3)c(C#N)c(=O)n2CCCCC(=O)NO)cc1`, which growth is on record?
Answer: 92.7% (inactive)
